# Results from ChEMBL document CHEMBL3988442, “University of Dundee, Small-Polar-MMV Screening Library” (2021).
# Target: T1, Methionyl-tRNA synthetase, putative (Leishmania donovani (strain BPK282A1)) (UniProt E9BF75)
# T1 sequence (whole entry): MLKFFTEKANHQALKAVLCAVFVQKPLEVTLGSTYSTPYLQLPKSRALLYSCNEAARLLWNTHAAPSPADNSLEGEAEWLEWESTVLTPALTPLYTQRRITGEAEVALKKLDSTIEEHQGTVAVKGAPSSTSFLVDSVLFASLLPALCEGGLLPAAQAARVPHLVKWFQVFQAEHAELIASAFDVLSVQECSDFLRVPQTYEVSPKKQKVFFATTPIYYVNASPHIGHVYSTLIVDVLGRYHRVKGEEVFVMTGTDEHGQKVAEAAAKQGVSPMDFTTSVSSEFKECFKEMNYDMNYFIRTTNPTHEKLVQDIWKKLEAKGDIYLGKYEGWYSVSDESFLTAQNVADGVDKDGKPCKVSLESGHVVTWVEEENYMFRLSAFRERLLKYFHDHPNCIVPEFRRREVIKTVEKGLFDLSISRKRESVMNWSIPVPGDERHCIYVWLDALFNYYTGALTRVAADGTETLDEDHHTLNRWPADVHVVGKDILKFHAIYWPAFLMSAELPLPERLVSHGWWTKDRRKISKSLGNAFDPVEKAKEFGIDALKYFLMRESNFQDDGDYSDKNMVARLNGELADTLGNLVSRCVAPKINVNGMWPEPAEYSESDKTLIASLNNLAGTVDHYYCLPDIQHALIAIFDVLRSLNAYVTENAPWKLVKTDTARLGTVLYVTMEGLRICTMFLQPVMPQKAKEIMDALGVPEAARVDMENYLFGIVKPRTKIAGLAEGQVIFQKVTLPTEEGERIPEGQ
# Experiment: Leishmania donovani Methionine tRNA synthetase (LdMetRS):v7. Dose response assay
# Type: functional
# Set-up: conc 80 nM, time 150 minutes
structure (smiles),measurement,setting,value
Cc1nc(N2CC[C@@H](O)C2)c2c(-c3cccs3)csc2n1,PXC50,MAX_EFFECT -2.07253886,< 4
same,PXC50,MAX_EFFECT -3.723404255,< 4
Cc1sc2nc(C(F)(F)F)nc(N3CCC(NS(C)(=O)=O)CC3)c2c1C,PXC50,MAX_EFFECT 0.0,< 4
same,PXC50,MAX_EFFECT 1.305483029,< 4
O=c1cc(NCCCNCc2c[nH]c3ccc(Br)cc23)[nH]c2ccccc12,PXC50,"BOTTOM 0.0, HILLSLOPE 1.551467474, MAX_EFFECT 106.0606061, TOP 104.4534441",5.79
same,PXC50,"BOTTOM 0.546192845, HILLSLOPE 1.22385612, MAX_EFFECT 106.0465116, TOP 107.4209254",5.79
Cc1nc(N2CCC(C)CC2)c2ccsc2n1,PXC50,MAX_EFFECT 9.848484848,< 4
same,PXC50,MAX_EFFECT 11.2244898,< 4
CC(C)C[C@H](N)COc1ccccc1-c1ccn(C)n1,PXC50,MAX_EFFECT 7.660455487,< 4
same,PXC50,MAX_EFFECT 10.87420043,< 4
Cc1cc(C)n(-c2nc(N3CCCC3)c3c4c(sc3n2)CCCC4)n1,PXC50,MAX_EFFECT 18.42105263,< 4
same,PXC50,MAX_EFFECT 18.75,< 4
CCc1nc(NCCCOC)c2c3c(sc2n1)CCC3,PXC50,MAX_EFFECT 10.43256997,< 4
same,PXC50,MAX_EFFECT 14.35768262,< 4
Cc1nc(N2CCC(C(N)=O)CC2)c2c3c(sc2n1)CC(C)CC3 (stereo not given),PXC50,MAX_EFFECT 5.852417303,< 4
same,PXC50,MAX_EFFECT 9.319899244,< 4
CCc1nc(NCCCN(C)C)c2cc(C)sc2n1,PXC50,MAX_EFFECT 12.06030151,< 4
same,PXC50,MAX_EFFECT 14.98771499,< 4
CNc1ccc2ncc(-c3ccc4onc(N)c4c3)n2n1,PXC50,MAX_EFFECT 16.28498728,< 4
same,PXC50,MAX_EFFECT 18.85964912,< 4
Nc1noc2ccc(-c3cnc4ccc(NCc5ccccn5)nn34)cc12,PXC50,MAX_EFFECT 7.291666667,< 4
same,PXC50,MAX_EFFECT 11.84210526,< 4
COc1cccc(-c2cc(C(F)(F)F)nc(N3CCOCC3)n2)c1,PXC50,MAX_EFFECT 8.510638298,< 4
same,PXC50,MAX_EFFECT 10.3626943,< 4
CC(C)(N)c1cc(Cl)cc(Cl)c1,PXC50,MAX_EFFECT 14.47084233,< 3
same,PXC50,MAX_EFFECT 21.86311787,< 3
CCc1nc(N2CCCC(C)C2)c2c3c(sc2n1)CCC3 (stereo not given),PXC50,"BOTTOM 6.332749468, HILLSLOPE 1.241583482, MAX_EFFECT 50.25125628, TOP 77.91036355",4.17
same,PXC50,MAX_EFFECT 49.87714988,< 4
CC(=O)N1CCN(c2nc(C(F)(F)F)nc3sc(C)c(C)c23)CC1,PXC50,MAX_EFFECT 7.310704961,< 4
same,PXC50,MAX_EFFECT 8.093994778,< 4
CCc1nc(NCc2ccccn2)c2cc(C)sc2n1,PXC50,MAX_EFFECT 5.651105651,< 4
same,PXC50,MAX_EFFECT 6.030150754,< 4
COCCN(Cc1sccc1C)c1nc(C)nc2sccc12,PXC50,MAX_EFFECT 12.79373368,< 4
same,PXC50,MAX_EFFECT 17.23237598,< 4
COCCNC(=O)c1ccc2ccc(N3CCN(CC4CC4)CC3)n2c1,PXC50,"BOTTOM 5.874206897, HILLSLOPE 1.640597442, MAX_EFFECT 51.96261682, TOP 70.05301325",4.26
same,PXC50,MAX_EFFECT 46.71201814,< 4
Cc1nc(NCc2noc(C3CCCO3)n2)c2ccsc2n1 (stereo not given),PXC50,MAX_EFFECT 9.660574413,< 4
same,PXC50,MAX_EFFECT 12.53263708,< 4
NCc1ccc(Cl)cc1Cl,PXC50,MAX_EFFECT 13.60691145,< 3
same,PXC50,MAX_EFFECT 15.77946768,< 3
COc1ccccc1C1(CNc2nnc(C)c(C)c2C#N)CCOCC1,PXC50,MAX_EFFECT 9.85915493,< 4
same,PXC50,MAX_EFFECT 18.33333333,< 4
Cc1c(-c2cc(C(F)(F)F)nc(N3CCC(N)CC3)n2)cnn1C,PXC50,MAX_EFFECT 7.485604607,< 4
same,PXC50,MAX_EFFECT 8.133971292,< 4
Cn1cc(CN2CCC(F)(F)C3(CCN(c4cccc(F)c4)C3)C2)cn1 (stereo not given),PXC50,MAX_EFFECT 7.256235828,< 4
same,PXC50,MAX_EFFECT 17.57009346,< 4
Cc1sc2nc(CN(C)Cc3ccc(C(F)(F)F)cc3)nc(N)c2c1C,PXC50,MAX_EFFECT 10.05291005,< 4
same,PXC50,MAX_EFFECT 12.8,< 4
CNC(=O)CNc1nc(CN2CCCCC2)nc2sc3c(c12)CCC3,PXC50,MAX_EFFECT 7.304785894,< 4
same,PXC50,MAX_EFFECT 12.46819338,< 4
CS(=O)(=O)N1CCN(c2ccc3ccc(C(=O)NCCN4CCS(=O)(=O)CC4)cn23)CC1,PXC50,"BOTTOM 1.003127248, HILLSLOPE 2.200420441, MAX_EFFECT 73.49177331, TOP 74.60069177",4.88
same,PXC50,"BOTTOM 1.050104582, HILLSLOPE 2.645513549, MAX_EFFECT 70.81339713, TOP 67.22785398",4.94
Cc1cc2c(N3CCOCC3)nc(-c3cccnc3)nc2s1,PXC50,MAX_EFFECT 2.18579235,< 4
same,PXC50,MAX_EFFECT 5.347593583,< 4
Cn1cc(CN2CCC(F)(F)C3(CCN(c4ncc(F)cn4)C3)C2)cn1 (stereo not given),PXC50,MAX_EFFECT 3.286384977,< 4
same,PXC50,MAX_EFFECT 5.740740741,< 4
Cc1cc(Br)sc1CNCCCNc1cc(=O)c2ccccc2[nH]1,PXC50,"BOTTOM 0.0, HILLSLOPE 1.706331743, MAX_EFFECT 106.0465116, TOP 103.2080248",6.25
same,PXC50,"BOTTOM 0.0, HILLSLOPE 2.906661209, MAX_EFFECT 104.1958042, TOP 102.1210588",6.14
Cc1cc(C(F)(F)F)nc(N2CCN(Cc3nccn3C)CC2)n1,PXC50,MAX_EFFECT 3.571428571,< 4
same,PXC50,MAX_EFFECT 6.313131313,< 4
